The supplement of paper PMC9950053
Where a name gives a salt, the structure may show the parent alone.

The compounds below were run on Danio rerio larvae (5 dpf) (assay: 1-h baseline activity (% time moving, periods 1-6) minus DMSO control (percentage points); higher = more locomotor activity than DMSO larvae). Details: 10 µM; exposure time: 3 h pre-incubation + 3 h imaging.
Experimental: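 Wild-type 5 dpf zebrafish larvae (n=48 per drug, 96-well plates, 28.5 °C) were exposed to Tocris FDA-approved library compounds at 10 µM (0.1% DMSO) for 3 h before and 3 h during imaging. Images were taken every 6 s during visual and acoustic stimuli, and larvae were tracked with Z-LaP Tracker. Each measure is the treated-group mean minus the DMSO control mean (n=844), in percentage points. This mapping covers compounds with 5-character plate codes.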

Row | SMILES | 1-h baseline activity
1 | COc1ccc(C(CN(C)C)C2(O)CCCCC2)cc1 (stereo unspecified) [Venlafaxine hydrochloride] | -22.8
